Activity calls are given as the source filed them. How the source made its calls: active means hit-call score of the fitted dose curve at least 0.9, where 1 is the maximum; inactive means score below 0.9.
Experiments:
[1] = BSK_KF3CT_SRB: Viability Assessment in the BioMAP Diversity Plus: KF3CT Assay (AID 2283069); details: primary human keratinocytes with fibroblasts
In short: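 Overt cytotoxicity is assessed as total protein by sulforhodamine B staining in parallel human skin co-cultures at 24 h after dosing. DMSO serves as negative control and baseline.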

[2] = read-out: TIMP metallopeptidase inhibitor 2 (TIMP2), TIMP2 (gene 7077); experiment: BSK_KF3CT_TIMP2: BioMAP Diversity Plus: KF3CT Assay for TIMP metallopeptidase inhibitor 2 (TIMP2) Biomarker Activity (AID 2283071); details: primary human keratinocytes with fibroblasts; actives raise or lower the signal
In short: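 Measurements come from ELISA detection of TIMP-2 at 24 hours in a dosed human keratinocyte and foreskin fibroblast co-culture. DMSO serves as negative control and baseline.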

[3] = read-out: Transforming growth factor beta 1 (TGFb1), TGFB1 (gene 7040); experiment: BSK_KF3CT_TGFb1: BioMAP Diversity Plus: KF3CT Assay for Transforming growth factor beta 1 (TGFb1) Biomarker Activity (AID 2283072); details: primary human keratinocytes with fibroblasts; actives raise or lower the signal
In short: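 TGF-b1 ELISA on a 24 h dosed co-culture of human keratinocytes and foreskin fibroblasts; cytotoxicity tracked in parallel cultures by SRB staining.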

[4] = read-out: C-C motif chemokine 2 (Homo sapiens) (UniProt P13500); experiment: BSK_KF3CT_MCP1: BioMAP Diversity Plus: KF3CT Assay for Monocyte Chemoattractant Protein 1 (MCP1/CCL2) Biomarker Activity (AID 2283073); details: primary human keratinocytes with fibroblasts; actives raise or lower the signal
In short: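 ELISA read-out of MCP-1, 24 h post-dose, in primary human skin keratinocytes co-cultured with fibroblasts. Parallel SRB staining monitors cytotoxicity; changes fitted both directions relative to DMSO.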

[5] = read-out: Matrix Metallopeptidase 9 (MMP9), MMP9 (gene 4318); experiment: BSK_KF3CT_MMP9: BioMAP Diversity Plus: KF3CT Assay for Matrix Metallopeptidase 9 (MMP9) Biomarker Activity (AID 2283074); details: primary human keratinocytes with fibroblasts; actives raise or lower the signal
In short: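 Values come from bidirectional fitting relative to DMSO of MMP-9 levels, which were measured by ELISA. Measurements were taken 24 h after chemical dosing of a keratinocyte and foreskin fibroblast co-culture.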

[6] = read-out: urokinase plasminogen activator (uPA), PLAU (gene 5328); experiment: BSK_KF3CT_uPA: BioMAP Diversity Plus: KF3CT Assay for urokinase plasminogen activator (uPA) Biomarker Activity (AID 2283075); details: primary human keratinocytes with fibroblasts; actives raise or lower the signal
In short: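 Values derive from bidirectional fitting against DMSO controls. Keratinocyte/foreskin fibroblast co-cultures received chemical; 24 h later uPA was detected by ELISA, with SRB total-protein staining in parallel wells for overt cytotoxicity.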

[7] = read-out: CD40, CD40 (gene 958); experiment: BSK_LPS_CD40: BioMAP Diversity Plus: LPS Assay for CD40 Biomarker Activity (AID 2283076); details: primary human HUVEC with PBMC; actives raise or lower the signal
In short: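 In the LPS system of human endothelial cells with peripheral blood mononuclear cells, CD40 levels were read by ELISA 24 h post-treatment. Signal changes in either direction were fitted against the DMSO baseline, with parallel SRB protein staining.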

[8] = read-out: E-selectin (Homo sapiens) (UniProt P16581); experiment: BSK_LPS_Eselectin: BioMAP Diversity Plus: LPS Assay for Eselectin Biomarker Activity (AID 2283077); details: primary human HUVEC with PBMC; actives raise or lower the signal
In short: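 E-selectin ELISA on LPS-stimulated endothelial cell/PBMC co-cultures, read 24 h post-treatment; gains and losses fitted against DMSO. Parallel SRB staining (0.1% SRB after 10% TCA fixation, 560 nm) flags overt cytotoxicity.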

[9] = read-out: Interleukin-8 (IL8), CXCL8 (gene 3576); experiment: BSK_LPS_IL8: BioMAP Diversity Plus: LPS Assay for Interleukin-8 (IL8) Biomarker Activity (AID 2283078); details: primary human HUVEC with PBMC; actives raise or lower the signal
In short: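 ELISA read-out of IL-8 after 24 h chemical treatment of LPS-activated endothelial/PBMC human primary co-cultures. Changes either up or down relative to DMSO; overt cytotoxicity checked by sulforhodamine B staining in parallel wells.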

[10] = BSK_LPS_SRB: Viability Assessment in the BioMAP Diversity Plus: LPS Assay (AID 2283079); details: primary human HUVEC with PBMC;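 further: total protein by sulforhodamine B absorbance as a cytotoxicity measure; measured one day after compound addition; fitted in both directions against DMSO so loss or gain of signal counts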
In short: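 SRB viability endpoint: cells fixed with 10% TCA, stained with 0.1% SRB, read at 560 nm, 24 h post-dose. HUVEC/PBMC co-culture; signal change in either direction scored relative to DMSO.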

[11] = read-out: Interleukin-1 alpha (IL1a), IL1A (gene 3552); experiment: BSK_LPS_IL1a: BioMAP Diversity Plus: LPS Assay for Interleukin-1 alpha (IL1a) Biomarker Activity (AID 2283080); details: primary human HUVEC with PBMC; actives raise or lower the signal
In short: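 Readout is IL-1a level by ELISA, 24 h post-dose, fitted as gain or loss relative to DMSO. System: LPS-activated human primary co-culture of vascular endothelium and peripheral blood mononuclear cells, with parallel SRB total-protein cytotoxicity.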

[12] = read-out: Monocyte Chemoattractant Protein-1 (MCP1), CCL2 (gene 6347); experiment: BSK_LPS_MCP1: BioMAP Diversity Plus: LPS Assay for Monocyte Chemoattractant Protein-1 (MCP1) Biomarker Activity (AID 2283081); details: primary human HUVEC with PBMC; actives raise or lower the signal;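 on AC50: secreted MCP-1 protein quantified by ELISA in culture supernatant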
In short: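 Secreted MCP-1 read by ELISA at 24 h post-dosing in an LPS-activated co-culture of endothelial cells with peripheral blood mononuclear cells. Fits run in both directions, DMSO as baseline; parallel SRB staining tracks overt cytotoxicity.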

[13] = BSK_LPS_PGE2: BioMAP Diversity Plus: LPS Assay for Prostaglandin E2 (PGE2) Biomarker Activity (AID 2283082); details: primary human HUVEC with PBMC; actives raise or lower the signal;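 on AC50: secreted prostaglandin E2 measured by ELISA in LPS-stimulated co-culture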
In short: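 Primary human endothelial cells and blood mononuclear cells, co-cultured with LPS, receive test chemical; PGE2 ELISA follows at 24 h, with SRB-stained parallel cultures flagging cytotoxicity.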

[14] = read-out: Macrophage colony-stimulating factor (MCSF), CSF1 (gene 1435); experiment: BSK_LPS_MCSF: BioMAP Diversity Plus: LPS Assay for Macrophage colony-stimulating factor (MCSF) Biomarker Activity (AID 2283083); details: primary human HUVEC with PBMC; actives raise or lower the signal
In short: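 Bidirectional fitting against DMSO was applied to M-CSF levels read by ELISA at 24 h post-dose. The system pairs human umbilical vein endothelium with peripheral blood mononuclear cells; parallel SRB staining tracked cytotoxicity.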

[15] = read-out: Tissue Factor, F3 (gene 2152); experiment: BSK_LPS_TissueFactor: BioMAP Diversity Plus: LPS Assay for Tissue Factor Biomarker Activity (AID 2283084); details: primary human HUVEC with PBMC; actives raise or lower the signal
In short: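 Compound was added to an endothelial cell/PBMC co-culture, and after 24 h tissue factor (CD142) was read by ELISA. Gain or loss of signal was fitted against a DMSO baseline, and parallel SRB staining (560 nm) tracked overt cytotoxicity.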

[16] = read-out: Tumor necrosis factor (Homo sapiens) (UniProt P01375); experiment: BSK_LPS_TNFa: BioMAP Diversity Plus: LPS Assay for Tumour Necrosis Factor alpha (TNFa) Biomarker Activity (AID 2283085); details: primary human HUVEC with PBMC; actives raise or lower the signal;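 on AC50: TNFa protein level quantified by ELISA in the co-culture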
In short: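 ELISA-based TNFa endpoint in a human endothelial–PBMC co-culture sampled 24 h post-exposure. Curves were fitted in both directions using DMSO as baseline of activity.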

[17] = read-out: Vascular cell adhesion molecule 1 (VCAM1), VCAM1 (gene 7412); experiment: BSK_LPS_VCAM1: BioMAP Diversity Plus: LPS Assay for Vascular cell adhesion molecule 1 (VCAM1) Biomarker Activity (AID 2283086); details: primary human HUVEC with PBMC; actives raise or lower the signal
In short: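 Measured by ELISA: VCAM-1 in LPS-activated HUVEC/PBMC co-cultures 24 h after treatment. Values reflect bidirectional fitting with DMSO as baseline.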

[18] = read-out: CD38, CD38 (gene 952); experiment: BSK_SAg_CD38: BioMAP Diversity Plus: SAg Assay for CD38 Biomarker Activity (AID 2283087); details: primary human HUVEC with PBMC; actives raise or lower the signal
In short: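 Measures CD38 on a human endothelial/PBMC co-culture driven by SEB and TSST-1, 24 h after compound exposure, using ELISA with fluorescence detection; DMSO defines baseline for bidirectional curve fitting.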

[19] = read-out: CD40, CD40 (gene 958); experiment: BSK_SAg_CD40: BioMAP Diversity Plus: SAg Assay for CD40 Biomarker Activity (AID 2283088); details: primary human HUVEC with PBMC; actives raise or lower the signal
In short: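 CD40 is measured by fluorescence ELISA in an endothelial/PBMC primary human co-culture at 24 h post-dose. Fitting is bidirectional, DMSO baseline. Parallel SRB staining (560 nm) flags cytotoxicity.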

[20] = read-out: Interleukin-1 alpha (IL1a), IL1A (gene 3552); experiment: BSK_KF3CT_IL1a: BioMAP Diversity Plus: KF3CT Assay for Interleukin-1 alpha (IL1a) Biomarker Activity (AID 2283070); details: primary human keratinocytes with fibroblasts; actives raise or lower the signal
In short: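 Readout is IL-1a level by ELISA, compared bidirectionally with DMSO as baseline. Cells: human keratinocytes co-cultured with foreskin fibroblasts, harvested 24 h post-dose.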

Measured: AC50

Sequence of Tumor necrosis factor (Homo sapiens) (P01375 whole entry, looked up): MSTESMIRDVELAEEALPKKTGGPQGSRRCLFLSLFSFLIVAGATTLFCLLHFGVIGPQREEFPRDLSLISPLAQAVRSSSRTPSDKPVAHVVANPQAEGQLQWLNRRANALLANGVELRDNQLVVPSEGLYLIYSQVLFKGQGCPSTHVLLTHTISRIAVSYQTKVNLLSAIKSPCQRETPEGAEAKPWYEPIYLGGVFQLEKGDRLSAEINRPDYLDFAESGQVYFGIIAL
Sequence of E-selectin (Homo sapiens) (P16581 whole entry, looked up): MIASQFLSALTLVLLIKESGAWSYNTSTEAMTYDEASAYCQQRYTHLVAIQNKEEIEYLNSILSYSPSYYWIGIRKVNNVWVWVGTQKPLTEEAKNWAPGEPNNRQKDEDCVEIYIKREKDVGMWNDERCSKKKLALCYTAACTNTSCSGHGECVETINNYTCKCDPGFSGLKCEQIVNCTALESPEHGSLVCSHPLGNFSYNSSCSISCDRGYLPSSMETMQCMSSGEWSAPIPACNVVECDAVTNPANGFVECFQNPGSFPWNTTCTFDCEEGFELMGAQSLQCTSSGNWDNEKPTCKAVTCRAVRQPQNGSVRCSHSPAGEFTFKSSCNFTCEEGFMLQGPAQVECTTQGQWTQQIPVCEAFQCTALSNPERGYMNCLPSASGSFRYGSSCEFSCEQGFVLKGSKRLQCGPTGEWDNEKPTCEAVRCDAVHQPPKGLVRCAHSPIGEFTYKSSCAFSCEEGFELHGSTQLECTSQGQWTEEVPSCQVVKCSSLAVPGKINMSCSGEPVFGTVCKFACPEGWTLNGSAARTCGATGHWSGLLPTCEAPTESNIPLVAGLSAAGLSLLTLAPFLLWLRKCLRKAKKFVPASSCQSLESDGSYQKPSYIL

CCOP(=S)(S)OCC
active: [11] 36.6 µM
inactive: [1] | [2] | [3] | [4] | [5] | [6] | [7] | [8] | [9] | [10] | [12] | [13] | [14] | [15] | [16] | [17] | [18] | [19]

c1cc2c3c(cccc3c1)CC2
inactive: [1] | [2] | [3] | [4] | [5] | [7] | [8] | [9] | [10] | [11] | [12] | [13] | [14] | [15] | [16] | [17] | [18] | [19]

O=c1ssc(Cl)c1Cl
active: [1] 2.83 µM | [20] 3.02 µM | [2] 2.71 µM | [3] 20 µM | [4] 2.98 µM | [7] 3.38 µM | [8] 6.46 µM | [9] 7.38 µM | [10] 5.34 µM | [11] 4.19 µM | [12] 6.46 µM | [13] 2.22 µM | [14] 4.28 µM | [15] 8.4 µM | [17] 6.59 µM | [18] 4.94 µM | [19] 5.44 µM
inactive: [16]

CC(Cl)(Cl)C(=O)O
inactive: [1] | [20] | [2] | [3] | [4] | [7] | [8] | [9] | [10] | [11] | [12] | [13] | [14] | [15] | [16] | [17] | [18] | [19]

Cc1c([N+](=O)[O-])cc2c(c1[N+](=O)[O-])C(C)(C)CC2(C)C
inactive: [1] | [2] | [4] | [5] | [6] | [8] | [9] | [10] | [11] | [12] | [13] | [14] | [15] | [16] | [17] | [18] | [19]
active: [3] 3.06 µM | [7] 0.807 µM

Cc1ccc(N)cc1N
inactive: [1] | [20] | [2] | [3] | [4] | [7] | [8] | [9] | [10] | [11] | [12] | [13] | [14] | [15] | [16] | [17] | [18] | [19]

ClC(Cl)=C(c1ccc(Cl)cc1)c1ccccc1Cl
active: [1] 6.86 µM | [20] 7 µM | [2] 3.67 µM | [3] 5.46 µM | [4] 7.15 µM | [7] 20 µM | [8] 33.4 µM | [9] 20 µM | [10] 29.6 µM | [11] 26 µM | [12] 29.6 µM | [14] 20 µM | [15] 20 µM | [16] 31.7 µM | [17] 32.9 µM | [18] 20 µM | [19] 20 µM
inactive: [13]
